Data on 26 compounds can be found in PubChem BioAssay (NCI).

Compounds without any hit were thinned out: in the full panel of roughly 83,000, 20% have a hit.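 Results are percent growth after 48 hours of single-concentration exposure. 100 means growth as in untreated cells, lower positive values show inhibition; negative values down to -100 show cell death.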 Active and inactive are the calls of the source. The calls were made as follows: active = growth percent below 10; inactive = the rest.

In the assay the test system is IGROV1 ovarian. In words: NCI-60 one-dose screen, 48 h (100 = growth as untreated, 0 = no growth, -100 = all killed). The following applies: 10 µM unless noted.
In the case of `C=C(C)[C@@H]1CC[C@]2(COCCCNCCCN)CC[C@]3(C)[C@H](CC[C@@H]4[C@@]5(C)CC[C@H](O)C(C)(C)[C@@H]5CC[C@]43C)[C@@H]12`, the growth was -82.9% (active).
The same measure for `COc1ccc(/C(=N\NC(N)=S)c2ccc(Cl)cc2)cc1OC`: 30.3% (inactive); for `Brc1ccc2[nH]cc(-c3nn4cc(-c5nccs5)nc4s3)c2c1`: 32% (inactive).
The same measure for `CN1c2ccccc2Sc2cc(/C=N/Nc3ccnc4cc(Cl)ccc34)ccc21`: 104% (inactive); for `Cn1c(SCC(=O)c2ccc(F)cc2)nc2ccccc2c1=O`: 88.7% (inactive); for `CC(=O)OCCCCN1C=C/C(=C\C(=O)n2ccc3ccccc32)c2ccccc21`: 83.3% (inactive).
The same measure for `O=C(/C=C/c1ccc(F)cc1)Nc1cccc2cccnc12`: 71.8% (inactive).
For the compound `CCCCOc1ccc(S(=O)(=O)N2CCN(c3nc(C)cc(N4CCOCC4)n3)CC2)cc1`, the growth is 7.73% (active).
Turning to `CCCNNC(=O)c1ccc(-c2ccc(NC(=O)CCCCCCC(=O)N[C@H](C(=O)N3C[C@H](O)C[C@H]3C(=O)N[C@@H](C)c3ccc(-c4scnc4C)cc3)C(C)(C)C)cc2)cc1`, the growth was 25.5% (inactive).
The same measure for `CCOC(=O)c1cccc(NC2=C(Cl)C(=O)c3nc(C)ccc3C2=O)c1`: 17.3% (inactive); for `CC(C)(C)Nc1nc2c(OCCc3ccccc3)cccn2c1-c1cccc(Oc2ccccc2)c1`: 34% (inactive); for `O=C(CCCCCCNC(=O)c1csc(Br)n1)NO`: 36.4% (inactive).
The result for `CCOC(=O)c1c(NC(=O)c2ccc(C(F)(F)F)cc2)sc2c3c(ccc12)OCN(C)C3` reads 41.9% (inactive); that for `O=C1C(N2CCN(c3ccccc3)CC2)=C(Cl)C(=O)c2ncccc21`, 70% (inactive); that for `COc1ccccc1/C=C1\Oc2ccc(O)c(O)c2C1=O`, 98.7% (inactive).
The result for `COc1cccc2c1C=CC1(O2)Oc2cccc(OC)c2C=C1C` (stereo unspecified) reads 27.9% (inactive); that for `COc1ccc(C(C)=C(c2ccc(OCCN3CCCCCC3)cc2)c2ccc(OCCN3CCCCCC3)cc2)cc1`, -67.9% (active); that for `O=C(CCCCCCN1CC(=O)N2[C@@H](c3ccccc3Br)c3[nH]c4ccccc4c3C[C@H]2C1=O)NO`, 48.3% (inactive).
For the compound `Cc1ccc2c(n1)C(=O)C(Cl)=C(Nc1cccc(C(F)(F)F)c1)C2=O`, the growth was -57.4% (active).
As for `CCC(=C(c1ccc(OCCN2CCCCCC2)cc1)c1ccc(OCCN2CCCCCC2)cc1)c1ccc(Cl)cc1`, the growth was 2.76% (active).
On to `CN1CCN(CCNc2nc(-c3cccc(NS(=O)(=O)c4cccc5c(N(C)C)cccc45)c3)cs2)CC1`, for which the growth was 78.5% (inactive).
The result for `CC(Nc1c(C#N)cnc2ccc(-c3cncc(-c4n[nH]c(=O)o4)c3)cc12)c1ccccc1` (stereo unspecified) reads -20% (active); that for `CC(=O)N(O)CCCCCNC(=O)CCC(=O)N(O)CCCCCNC(=O)CCC(=O)N(O)CCCCCN(CCCCCCCCCC[P+](c1ccccc1)(c1ccccc1)c1ccccc1)CCCCCCCCCC[P+](c1ccccc1)(c1ccccc1)c1ccccc1`, -63.9% (active).
The result for `Cn1cc(-c2cc3ncnc(Nc4ccc(CC(=O)Nc5nc(C(C)(C)C)cs5)cc4)c3s2)cn1` reads 12% (inactive); that for `CCOC(=O)C1=C(C)NC(C)=C(C(=O)OC(C)C)C1c1cccc(C#N)c1` (stereo unspecified), 103% (inactive).
The same measure for `Cc1cc2nc(C(Cl)Cl)nc(-c3ccc(S(=O)(=O)N(C)C)cc3)n2n1`: 23.1% (inactive).
